Hit rate of the full screen: of about 5,600 compounds, about 4,400 (79%) were called active. So high a share suggests a set chosen from earlier hits. Not all results are given here. Values without a mark were called inactive. Cut-off read from the data, not from the text of the source: active = inhibition above about 27%; inactive = the rest.
Target: Fructose-bisphosphate aldolase (Mycobacterium tuberculosis (strain ATCC 25618 / H37Rv)) (UniProt P9WQA3)
Test: M. tuberculosis aldolase blockers, biochemical, fluorescence, strain H37Rv, confirmation (AID 651616);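 note: 0% = vehicle wells and 100% = reference inhibitor wells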
Details: purified M. tuberculosis FBA, fluorescence read-out, at 1 µM, active compounds read high

Chain of Fructose-bisphosphate aldolase (Mycobacterium tuberculosis (strain ATCC 25618 / H37Rv)) (P9WQA3 whole entry, looked up): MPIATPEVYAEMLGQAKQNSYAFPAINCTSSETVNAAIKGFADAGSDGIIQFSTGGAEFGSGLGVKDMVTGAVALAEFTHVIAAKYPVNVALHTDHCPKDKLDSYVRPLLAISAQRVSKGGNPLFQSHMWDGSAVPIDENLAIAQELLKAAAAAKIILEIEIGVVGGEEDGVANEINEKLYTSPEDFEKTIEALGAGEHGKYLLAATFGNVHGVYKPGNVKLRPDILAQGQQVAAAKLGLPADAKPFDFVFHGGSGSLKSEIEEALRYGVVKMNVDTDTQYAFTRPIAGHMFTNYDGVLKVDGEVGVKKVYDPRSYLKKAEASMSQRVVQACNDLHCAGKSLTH

Row | Compound | inhibition
1 | CN(C)c1ccc(/C=N/NC(=O)C(O)c2ccc(Br)cc2)cc1 (stereo not given) | 72.9% (active)
2 | CCCS(=O)(=O)Nc1c(C(=O)O)[nH]c2ccccc12 | 54.9% (active)
3 | CN1C(=O)c2ccc(NC(=O)C3CCCCC3)cc2C1=O | 2.86%
4 | Cc1ccc(C2Nc3cccc4cccc(c34)N2)cc1 | 177% (active)
5 | O=C(Nc1nncs1)c1ccccc1NS(=O)(=O)c1cccs1 | 141% (active)
6 | N#Cc1c(N2CCCCC2)nc(N)c2c(N)nc(SCC(=O)O)cc12 | 11.2%
7 | COCCCn1c(CCC(=O)O)ccc1-c1ccc(F)cc1 | 46% (active)
8 | Cc1nn(C)c(Oc2ccccc2)c1CCNS(=O)(=O)c1ccc(F)cc1 | 157% (active)
9 | O=c1oc2ccccc2cc1-c1cn(-c2ccccc2)c(=S)[nH]1 | 17.6%
10 | CCOc1c2ccc(C(=O)NCc3ccc(OC(F)(F)F)cc3)cc2nn1C | 106% (active)
11 | CCNC(=S)Nc1ccc2c(c1)c(=O)n(C)n2Cc1ccc(Cl)cc1 | 3.5%
12 | CCOc1ccccc1C1CC(c2ccccc2)Nc2nc(N)nn21 (stereo not given) | 185% (active)
13 | COc1cc(/C=C/c2ccc(/C=C/c3cc(OC)c(OC)c(OC)c3)cc2)cc(OC)c1OC | 27.4% (active)
14 | CCOC(=O)Cc1c(C)nc2c(C#N)c(C)nn2c1C | 63.7% (active)
15 | CCOC(=O)Cn1c(=O)n(Cc2ccc(OC)cc2)c(=O)c2cccnc21 | 852% [above what the read-out allows, likely interference] (active)
16 | Cc1ccc(S(=O)(=O)N2C[C@@H](C)[C@]3(C2)[C@H](O)[C@H](OC(=O)NCc2ccccc2)C[C@H]2C(=O)N(c4ccccc4)C(=O)[C@H]23)cc1 | 9.3%
17 | CS(=O)(=O)Nc1ccc(C2=NN(S(C)(=O)=O)C(c3cccs3)C2)cc1 (stereo not given) | 2.17%
18 | CCOc1ccc2nc(Nc3nc4ccc(NC(C)=O)cc4s3)sc2c1 | 19%
19 | CCCCC(NS(=O)(=O)c1ccc(C)cc1)C(=O)Oc1ccc2c3c(c(=O)oc2c1)CCC3 (stereo not given) | 81.2% (active)
20 | CN(C(=O)COc1ccccc1)c1nnc(-c2ccncc2)s1 | 830% [above what the read-out allows, likely interference] (active)

Row | Compound | inhibition
21 | O=C(NCc1cccc(Cl)c1)C1=CC=CN2CCS(=O)(=O)N=C12 | 11.8%
22 | COc1ccc(-c2ccc(C(=O)NCCN3CCOCC3)c3occc23)c(C)c1 | 72% (active)
23 | COC(=O)c1noc(C)c1-c1ccnn1C(=O)c1ccc(Cl)cc1 | 57.6% (active)
24 | COc1ccc(-c2cn3ccc(C)cc3n2)cc1 | 4.46%
25 | CCN(C(=O)COC(=O)c1ccc(COc2ccc3c(C)cc(=O)oc3c2)cc1)C1CCS(=O)(=O)C1 (stereo not given) | 4.73%
26 | C#Cc1cc(N2CCN(C(=O)c3ccoc3)CC2)n2nc(-c3cccc(Cl)c3)cc2n1 | 85.9% (active)
27 | Cc1cc(C)cc(NC(=O)CSc2ccccc2)c1 | 86.7% (active)
28 | CC(Nc1nc(N2CCOCC2)nc2ccccc12)c1ccccc1 (stereo not given) | 56.5% (active)
29 | O=C1CC2(CCCCC2)Oc2ccc(OCC(=O)N3CCOCC3)cc21 | 4.05%
30 | CCCn1nc2cc(C(=O)NCc3ccccc3)ccc2c1OCC | -3.79%
31 | O=C(O)c1cccnc1Sc1ncnc2sc3c(c12)CCC3 | 59.7% (active)
32 | C[C@H]1CN([C@@H](C)CO)C(=O)c2cc(Br)cnc2O[C@H]1CN(C)S(=O)(=O)c1cccs1 | 8.79%
33 | Cc1cc(=O)oc2c1ccc1ccccc12 | 88.8% (active)
34 | CC1(C)Cc2c(C#N)c(SCc3nc4ccccc4[nH]3)nc(N3CCOCC3)c2CO1 | -3.68%
35 | CCOC(=O)COc1nc(C)cc(C(F)(F)F)c1C#N | 39.2% (active)
36 | Cc1cc(C)c2nc(-c3ccco3)cc(C(=O)O)c2c1 | 3.93%
37 | COc1ccc2nc(-c3ccccn3)ccc2c1 | 116% (active)
38 | CCc1c(C)nc2cc(C)[nH]n2c1=O | 45.6% (active)
39 | N#CC1(Nc2ccc3c4c(cccc24)CC3)CCCCC1 | 119% (active)
40 | CN(C)CCCn1c(N)c(C#N)c2nc(C#N)c(C#N)nc21 | 85.4% (active)

Row | Compound | inhibition
41 | C=CCn1c(CCNC(=O)c2ccccc2F)nnc1SCC(=O)Nc1ccc(OC)cc1 | 586% [above what the read-out allows, likely interference] (active)
42 | C=CCc1c(C)nc2cc(-c3ccccc3)[nH]n2c1=O | 56.1% (active)
43 | COc1ccccc1N1N=C(c2cccs2)CC1c1ccccc1 (stereo not given) | 46.8% (active)
44 | CCC(C)N(C(=O)COC(=O)C1C(C(=O)OC)=C(C)NC(C)=C1C(=O)OC)C1CCS(=O)(=O)C1 (stereo not given) | 172% (active)
45 | CC(=O)Nc1ccc(-c2nc3ccccc3o2)cc1 | 8.14%
46 | Cc1ccc(-c2nc3ccccc3c(=O)n2-c2ccc(Br)cn2)cc1 | 98.1% (active)
47 | CC1(C(=O)NCc2ccc(F)c(F)c2)Cc2c(-c3ccc4c(c3)OCO4)ccnc2O1 (stereo not given) | 155% (active)
48 | CCCNC(=O)c1c(N)n(-c2ccc(S(N)(=O)=O)cc2)c2nc3ccccc3nc12 | 25.9%
49 | Cc1ccn2c(c1)nc(=O)c1cc(S(=O)(=O)N3CCC(C)CC3)ccc12 | 5.35%
50 | N#Cc1c(N)n(CCOC(=O)c2ccc(Cl)cc2)c2nc3ccccc3nc12 | 40.4% (active)
51 | Cc1cc(OCc2cc(C(=O)O)oc2C)c2c3c(c(=O)oc2c1)CCCC3 | 151% (active)
52 | Oc1ccccc1C1=NN(c2ccccc2)C(c2ccccc2)C1 (stereo not given) | 107% (active)
53 | COC(=O)c1c(C)c(C)nc(N)c1C#N | 56.3% (active)
54 | O=C1NC(c2cccc(Cl)c2)Nc2ccccc21 (stereo not given) | 102% (active)
55 | Cc1cccc2c1-c1sc(C(=O)NCCCN3CCc4ccccc4C3)cc1CO2 | 0.47%
56 | O=C(O)Cc1sc(-c2ccc(C(=O)O)cc2)nc1-c1ccccc1 | -7.84%
57 | O=C1C(=O)N(c2ccccc2)C(c2ccccc2)C1c1ccccc1 (stereo not given) | 13.8%
58 | Fc1ccc(N2N=C(c3cccs3)CC2c2ccco2)c(F)c1 (stereo not given) | 1.22%
59 | O=C(c1cc(-c2ccco2)nc2ccccc12)N(Cc1nnc(-c2ccc(Cl)cc2)o1)C1CC1 | 120% (active)
60 | COCCCn1c(C(=O)NC2CCCCC2)cc2c(=O)n3cccc(C)c3nc21 | 66.3% (active)
